Assay outcomes (PubChem BioAssay)
A selection: hits, their analogues and other compounds. The true share with any hit is near 7.5%.
Luc counter: Kinase-Glo luciferase inhibition (counter-screen) | AID 1379 | Q27757 | Kinase-Glo luciferase, ATP luminescence, 8 min | hit rate 0.28% among 200,000 | Potency, µM (titrated, usually from 38.3 µM), without a hit: at the highest dose activity change, negative = inhibition, usual class: inhibitors; note: % is set by controls: 0 for no effect and ±100 for the full control effect; nearly all actives have a fitted effect of over 60% in size
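Luminescence was the read-out, taken after 8-minute incubation at ambient temperature. Luciferase turned over luciferin with 10 uM ATP in imidazole pH 7.2 buffer containing KCl, MgCl2, Tween 20 and BSA.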
Rab9 prom act: Rab9 promoter activation | Huh7 Rab9 promoter-luciferase reporter, luminescence, 24 h | Potency, µM (series often up to 9.22 µM), for inactives: at the top dose activation, negative = inhibition, hits mostly activators | hit rate 2.8% among 320,000 | AID 485297; note: % of control where 0% means no effect; nearly all actives have a fitted effect of over 60% in size
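Cell-based reporter: Huh7 stable for Rab9 promoter-driven luciferase, plated in reduced-serum medium with 10% FBS at 1500 cells/well, compound-treated 24 h at 37 °C, luminescence read after 10 min reagent.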
FLuc counter: inhibits or activates purified firefly luciferase, miR-21 counter-screen; P08659; purified FLuc, Km substrates, luminescence inhibition; Potency, µM (titrated, usually from 57.5 µM), without a hit: at the top dose activity change, negative = inhibition, hits mostly inhibitors; hit rate 6.9% among 360,000;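 note: plate controls were vehicle for no effect and reference inhibitor for full effect; nearly all actives have a fitted effect of over 55% in size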
Target sequence (P08659 whole entry, looked up): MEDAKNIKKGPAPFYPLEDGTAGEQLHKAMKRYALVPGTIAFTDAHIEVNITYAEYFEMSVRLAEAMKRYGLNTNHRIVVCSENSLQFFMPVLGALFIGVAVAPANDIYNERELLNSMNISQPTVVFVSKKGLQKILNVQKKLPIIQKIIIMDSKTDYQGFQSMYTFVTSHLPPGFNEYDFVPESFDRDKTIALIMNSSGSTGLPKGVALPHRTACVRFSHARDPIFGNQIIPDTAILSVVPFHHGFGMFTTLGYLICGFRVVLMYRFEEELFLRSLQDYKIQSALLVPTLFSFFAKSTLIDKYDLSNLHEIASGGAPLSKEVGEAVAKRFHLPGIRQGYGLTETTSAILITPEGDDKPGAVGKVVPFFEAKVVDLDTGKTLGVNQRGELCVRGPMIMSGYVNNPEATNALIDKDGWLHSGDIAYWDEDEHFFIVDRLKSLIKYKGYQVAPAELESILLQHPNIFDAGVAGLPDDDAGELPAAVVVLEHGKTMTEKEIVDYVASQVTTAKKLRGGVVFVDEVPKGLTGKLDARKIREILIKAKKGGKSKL
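Biochemical qHTS of compounds, final roughly 60 µM downward over six points, against 10 nM purified firefly luciferase using Km concentrations of substrates (10 uM D-luciferin, 10 uM ATP) in Tris acetate pH 7.5 buffer; luminescence output.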
ELG1 genotox: inducers of genotoxicity in HEK293T ELG1-luciferase cells; HEK293T ELG1-luciferase reporter, luminescence, 16 h; Potency, µM (top dose mostly 46 µM), inactives show top-dose activity change, positive = activation, actives largely listed as activators; hit rate 1.3% among 330,000; note: % of control where 0% means no effect; nearly all actives have a fitted effect of over 60% in size
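HEK293T cells expressing luciferase-tagged ELG1 were exposed to compound or DMSO vehicle for 16 hr at 37 °C and 5% CO2. Luciferase activity was then measured with ONE-Glo after 30 min at room temperature.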
NPC1 prom act: NPC1 promoter activation. Potency, µM (titrated, usually from 9.22 µM), for inactives: top-dose activation, hits mostly activators. Huh7 NPC1 promoter luciferase reporter, 24 h. hit rate 2.4% among 320,000; note: % of control where 0% means no effect; nearly all actives have a fitted effect of over 60% in size
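Luciferase expression driven by the NPC1 promoter was measured in stably transfected Huh7 cells after a 24 h compound incubation, using a luciferase reagent and a luminescence read.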
SMN2 splice up: SMN2 splice variant enhancement; HEK293 SMN2-luciferase splicing reporter, luminescence, 30-36 h; Potency, µM (highest dose often 46.1 µM), inactives show at the highest dose activity change, positive = activation, actives largely listed as activators; hit rate 2.8% among 210,000; AID 1458; note: % of control where 0% means no effect; nearly all actives have a fitted effect of over 55% in size
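HEK293 cells carry an SMN2 minigene-luciferase reporter in which exon 7 inclusion puts luciferase in frame. Cells were seeded at 2000 cells/well, attached for 10-12 hours, then exposed to compounds for 30-36 hours at 37C before ONE-Glo luminescence.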
An asterisk follows results filed as active; [ ] = remark or other dose. Calls come from the whole dose curve; as a rule, active = well fitted curve in the direction sought with a large enough effect; inconclusive = small, poorly fitted or top-dose-only effect, or another doubt; inactive = no such curve, though single readings can be large; an effect the other way counts as inactive or inconclusive. Potency is the fitted concentration of half-maximal effect.

Screening Cc1ccc(CNc2nc3ccccc3n2C)cc1 returned Rab9 prom act 0.5µM*, FLuc counter 2.4µM*, ELG1 genotox inconclusive and NPC1 prom act 0.5µM*.
Screening Cc1cc(C)c2c(N)c(C(=O)Nc3ccc(F)cc3)sc2n1 returned Rab9 prom act 0.5µM*, FLuc counter 1.5µM*, ELG1 genotox inconclusive and NPC1 prom act 0.71µM*.
COc1ccc([C@H]2[C@H](C(=O)C(C)(C)C)N3N=Cc4ccccc4C3C23C(=O)OC(C)(C)OC3=O)cc1 (some centres undefined) was read as Luc counter -1%, Rab9 prom act 1%, FLuc counter -9%, ELG1 genotox -1%, NPC1 prom act -1% and SMN2 splice up 14µM*.
Screening N#C/C(=C\c1cn(CCOc2ccccc2)c2ccccc12)C(=O)NCc1cccs1 returned Luc counter -3%, Rab9 prom act -8%, FLuc counter 13%, ELG1 genotox 1%, NPC1 prom act -2% and SMN2 splice up -1%.
Cc1cccc(Nc2nnc(SC3CCOC3=O)s2)c1C (centres undefined) was read as Luc counter -1%, Rab9 prom act 3%, FLuc counter inconclusive, ELG1 genotox 0%, NPC1 prom act -4% and SMN2 splice up 1%.
For CC1CCc2c(sc3ncnc(SCC(=O)c4ccccc4)c23)C1 (centres undefined) the results were Luc counter 4%, Rab9 prom act 22%, FLuc counter -8%, ELG1 genotox 11%, NPC1 prom act 13% and SMN2 splice up inconclusive.
For O=C(N/N=C/c1cccc(O)c1)c1cc(-c2ccccc2)nc2ccccc12 the results were Rab9 prom act 0%, FLuc counter 11µM*, ELG1 genotox -4% and NPC1 prom act 0%.
For Cc1c(/C=N/Nc2ccc(F)cc2)c(O)n(C)c(=O)c1C#N the results were Luc counter 1%, Rab9 prom act -7%, FLuc counter 24µM*, ELG1 genotox 4% and NPC1 prom act 2%.
`COc1cc2c(cc1C=O)OC(C)C2` (centres undefined) gave Luc counter 1%, Rab9 prom act -11%, FLuc counter -3%, ELG1 genotox -11%, NPC1 prom act -2% and SMN2 splice up -13%.
Screening Cc1cccc(CNC(=O)Cn2ccc3cc(S(=O)(=O)N4CCC(C)CC4)ccc32)c1 returned FLuc counter 2%.
For CCc1nc2sc3c(c2c(=O)o1)CCCC3 the results were Luc counter -3%, Rab9 prom act 1%, FLuc counter inconclusive, ELG1 genotox inconclusive, NPC1 prom act 0% and SMN2 splice up 13%.
COc1cc(SC)ccc1C(=O)Nc1ccc(Br)cn1 was read as Rab9 prom act 0.28µM*, FLuc counter 0.076µM*, ELG1 genotox inconclusive and NPC1 prom act 0.32µM*.
For C/C(=N/NC(=O)c1ccc(Cn2cccn2)o1)c1cccc(NC(=O)c2ccncc2)c1 the results were Rab9 prom act -2%, FLuc counter inconclusive, ELG1 genotox -1% and NPC1 prom act 3%.
Screening COc1ccc(N/C=C/C(=O)c2cc(OC)c(OC)c(OC)c2)cc1 returned Rab9 prom act -8%, FLuc counter 6µM*, ELG1 genotox inconclusive and NPC1 prom act -8%.
For COc1ccc(NC(=O)Nc2nc3ccccc3s2)cc1 the results were Rab9 prom act 1.6µM*, FLuc counter 2.4µM*, ELG1 genotox inconclusive and NPC1 prom act 1.8µM*.
For Cc1cc2nc(C)c(=O)n(C)c2cc1C the results were Luc counter -1%, Rab9 prom act -3%, FLuc counter 1%, ELG1 genotox 3%, NPC1 prom act -2% and SMN2 splice up inconclusive.
Clc1cccc(-n2ncc3c(Nc4ccc5c(c4)OCCO5)ncnc32)c1 was read as FLuc counter 13µM*.
For O=[N+]([O-])c1ccc(CCO)cc1 the results were SMN2 splice up -6%.
Screening Cc1cc2oc(=O)c(CC(=O)O)c(C)c2c2occ(C(C)(C)C)c12 returned Rab9 prom act 15%, FLuc counter 21µM*, ELG1 genotox 20% and NPC1 prom act inconclusive.
c1ccc(Cc2nnc3sc(-c4ccc5c(c4)OCCO5)nn23)cc1 was read as Luc counter 1%, Rab9 prom act inconclusive, FLuc counter 13µM*, ELG1 genotox inconclusive, NPC1 prom act 9% and SMN2 splice up 4%.
For c1ccc(-c2ccccc2-c2nc(-c3ccncc3)no2)cc1 the results were Luc counter 3%, Rab9 prom act 0%, FLuc counter -2%, ELG1 genotox -2%, NPC1 prom act -3% and SMN2 splice up 3.2µM*.
Screening COc1ccc(C2=CSC3=NNC4(CCCCC4)NN23)cc1 returned Luc counter 3%, Rab9 prom act inconclusive, FLuc counter inconclusive, ELG1 genotox 9%, NPC1 prom act -11% and SMN2 splice up 5%.
CC1CC(C)CN(CCCNC(=O)C2CCCN(S(=O)(=O)N3CC(C)CC(C)C3)C2)C1 (centres undefined) was read as Rab9 prom act -7%, FLuc counter -1%, ELG1 genotox -2% and NPC1 prom act -3%.
For CCOC(=O)c1[nH]c2ccccc2c1NC(=O)c1cc(OCC)c(OCC)c(OCC)c1 the results were FLuc counter 0% and SMN2 splice up 6%.
CC[C@@H](C)[C@H](NC(=O)Cc1c(C)c2c(cc(C)c3c(C)coc32)oc1=O)C(=O)O was read as Rab9 prom act -2%[1.84 µM], FLuc counter inconclusive, ELG1 genotox 2% and NPC1 prom act -12%.
`O=C1CC(Cc2ccc(Cl)cc2)C(=O)N1c1ccccn1` (centres undefined) gave Luc counter 1%, Rab9 prom act -2%, FLuc counter -2%, ELG1 genotox 4%, NPC1 prom act -3% and SMN2 splice up 32µM*.
Screening Cc1ccc(C(=O)N/N=C/c2ccc3c(c2)OCO3)o1 returned Luc counter inconclusive, Rab9 prom act 2.8µM*, FLuc counter 6µM*, ELG1 genotox inconclusive, NPC1 prom act 3.2µM* and SMN2 splice up 13µM*.
Screening CC(C)Oc1ccc(C(CC(=O)O)NC(=O)c2cccs2)cc1 (centres undefined) returned Luc counter 19%, Rab9 prom act -5%, FLuc counter 0%, ELG1 genotox 0%, NPC1 prom act 1% and SMN2 splice up 9%.
For COc1ccc(-c2cn3ccccc3n2)cc1OC the results were Luc counter 11µM*, Rab9 prom act 3.2µM*, FLuc counter 3.4µM*, ELG1 genotox inconclusive, NPC1 prom act 3.2µM* and SMN2 splice up 18µM*.
CCCCn1c(NCc2ccc(N(C)C)cc2)nc2ccccc21 was read as Rab9 prom act 9%, FLuc counter inconclusive, ELG1 genotox -3%, NPC1 prom act 3% and SMN2 splice up -12%.
